CHRM1 antagonist = antagonists of human M1 muscarinic receptor; CHO-K1 hM1, Fluo-8 calcium fluorescence, ACh EC80 antagonist; inhibition, % at 3 µM; actives 1.3% (n = 360,000);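 active = percent inhibition above its own plate's cutoff, namely the mean of that plate's compound wells plus 3 SD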;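 also: peak over basal fluorescence ratio during 140 s after agonist addition; 0% = ACh EC80 plus DMSO and 100% = DMSO alone without agonist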
Target sequence (P11229 whole entry, looked up): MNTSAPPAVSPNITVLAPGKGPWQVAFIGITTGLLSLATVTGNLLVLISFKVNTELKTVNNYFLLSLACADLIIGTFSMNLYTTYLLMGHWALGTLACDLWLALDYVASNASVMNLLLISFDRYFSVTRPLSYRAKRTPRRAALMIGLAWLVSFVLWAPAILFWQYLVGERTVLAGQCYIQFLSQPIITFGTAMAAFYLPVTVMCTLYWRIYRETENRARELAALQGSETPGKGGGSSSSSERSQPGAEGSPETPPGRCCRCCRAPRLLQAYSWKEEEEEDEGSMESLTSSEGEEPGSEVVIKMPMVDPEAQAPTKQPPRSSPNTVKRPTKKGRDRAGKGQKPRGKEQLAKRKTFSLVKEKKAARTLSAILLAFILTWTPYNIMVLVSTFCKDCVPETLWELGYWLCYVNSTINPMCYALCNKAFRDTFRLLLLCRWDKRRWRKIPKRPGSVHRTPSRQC
CHRM1 agonist = human M1 muscarinic receptor agonism. P11229. CHO-K1 hM1, Fluo-8 calcium fluorescence, agonist mode; 0% DMSO, 100% acetylcholine EC100. activation, % at 3 µM. actives 0.33% (n = 360,000);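 active = activation above the run's mean compound activation plus 3 SD, cut at about 16% in these data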;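 also: peak over basal fluorescence ratio within a 140 s kinetic read after compound addition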
ATG4B inh = blocks human ATG4B protease cleavage of LC3 substrate. ATG4B cleavage of LC3-PLA2, NBD-HPC fluorescence, 1 h. actives 0.51% (n = 340,000). Q9Y4P1. AID 504462. inhibition, % at 8.33 µM; in the data active = inhibition above about 40%
CHRM1 PAM = positive allosteric modulators of human M1 muscarinic receptor | actives 0.088% (n = 360,000) | activation, % at 3 µM | CHO-K1 hM1, Fluo-8 calcium fluorescence, ACh EC20; 0% = ACh EC20, 100% = maximal ACh | P11229; in the data active = activation above about 19%, passing the limit was not always enough
Myeloid diff MLP = promotes myeloid progenitor differentiation; actives 1% (n = 360,000); calls only at 10 µM; ER-HoxA9 myeloid progenitors, lysozyme-GFP differentiation, flow cytometry;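 active = normalized GFP-positive differentiation at or above the plate's own cutoff, the solvent-only control mean plus 3 SD; inconclusive = no clear call, values can overlap the other calls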;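 also: cells exposed to compound for four days before flow analysis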
SKN-1 block = inhibitors of C. elegans SKN-1; C. elegans VP596 Pgst-4::GFP/RFP ratio, acrylamide-induced, 24 h; AID 624304; actives 0.49% (n = 360,000); inhibition, % at 21.8 µM;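 active = interference check ratio from 0.5 to 1.5 plus GFP to RFP signal ratio inhibition reaching or exceeding a fixed threshold, cut at about 30% in these data, passing the limit was not always enough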
An asterisk follows results filed as active; i = inactive; ? = inconclusive; · = no result shown; + = active, no number. This is a sample that favours compounds with a hit; in the whole collection about 3.5% have one here.

SMILES	CHRM1 antagonist	CHRM1 agonist	ATG4B inh	CHRM1 PAM	Myeloid diff MLP	SKN-1 block
Cc1ccc(C(=O)N2CCN(S(=O)(=O)c3ccccc3)CC2)cc1	31.2*	-6.1	-2.3	-8.8	i	0.7
O=C(NCCCN1CCOCC1)c1ccc2c(c1)N(Cc1cccc(Cl)c1)C(=O)CS2	65.5*	-10.9	-7.4	-31.8	i	-3.6
COc1ccc2oc(C(F)(F)C(F)F)cc(=O)c2c1	-8.5	-5.8	4.4	1.4	i	36.4*
CS(=O)(=O)c1ccc(Cl)c(NC(=O)C2CCCCN2S(=O)(=O)c2ccccc2)c1 (stereo not given)	-10.3	-4.6	-4.8	5.2	i	9.1
CCCc1cc(=O)[nH]c(SCC(=O)Nc2oc(C)c3c(C)n[nH]c(=O)c23)n1	-4.1	-4.2	3.0	5.9	i	-0.7
Cc1ccc(-c2nc3cc(NC(=O)C(C)C)ccc3o2)cc1	7.1	-1.8	-10.8	-7.1	+	-9.0
Cc1ccc(C)c(CN2C(=O)c3ccccc3S(=O)c3ccc(C(=O)NCCCN4CCCC4)cc32)c1 (stereo not given)	24.4	-5.2	-2.4	-13.8	i	9.9
O=C(C1CCN(c2nnc(-n3cccc3)s2)CC1)N1CCN(Cc2ccc3c(c2)OCO3)CC1	-13.8	-9.0	-4.4	-1.8	i	1.7
Cc1cc(=O)[nH]c(SCC(=O)N2CCN(C(c3ccccc3)c3ccccc3)CC2)n1	52.5*	-4.7	-17.6	-21.3	i	11.0
O=c1c2ccccc2ncn1-c1ccc(Cl)cc1Cl	-3.8	-6.1	-10.4	5.6	i	35.2*
O=c1[nH]ncn2cccc12	-10.1	-3.5	-4.2	9.7	i	46.2*
COCC(C)NC(=O)CSc1nc2cc(S(=O)(=O)N3CCCCC3)ccc2o1 (stereo not given)	-7.1	-2.7	2.0	3.7	i	12.1
O=C(O)c1cccc(S(=O)(=O)NCCc2ccccc2)c1	-0.4	1.8	3.6	12.3	i	-3.7
COCCN1C(=O)C(CC(=O)Nc2ccc(C(=O)O)cc2)SC1=Nc1ccccc1 (stereo not given)	10.5	-2.7	-1.1	-5.0	i	16.7
CCC1(c2ccc(F)cc2)NC(=O)N(CC(=O)Nc2ccccc2Cl)C1=O (stereo not given)	-8.4	35.9*	-3.3	2.6	i	18.1
NCCCC(=O)N1c2ccccc2Sc2ccc(Cl)cc21	99.9*	-9.5	-5.6	-28.0	i	-0.4
O=C1NC2(CCN(Cc3ccccc3)CC2)Oc2ccccc21	-4.9	-9.0	5.4	4.9	i	-3.6
Cc1ccc(S(=O)(=O)N2CCN(CC(=O)Nc3ccnn3C3CCCC3)CC2)cc1	11.5	-2.7	-1.4	-2.9	i	-7.1
COc1ccc(-c2c(-c3ccsc3)oc(=O)c3cc(OC)c(OC)cc23)cn1	16.8	-3.0	-3.9	-7.0	i	12.0
OCCC1CN(Cc2cnc(-c3ccccc3)s2)CCN1C1CCCC1 (stereo not given)	38.8*	-9.7	-0.2	-27.7	i	2.5
CC(=O)c1cccc(NC(=O)N2CCCC2C(=O)Nc2c(C)cccc2C)c1 (stereo not given)	-22.8	-2.3	-3.6	4.0	i	37.2*
Cc1cccc(N2C(=O)c3cccc4c(N)ccc(c34)C2=O)c1	43.2*	108.4*	-62.8	-26.8	i	-120.9
CCc1ccc(CN(Cc2cccnc2)C(=O)/C=C/c2ccc(OC)cc2)cc1	-7.0	-5.6	5.0	7.0	+	13.8
CCc1ccc(N/C(SC)=C(/C#N)C(N)=O)cc1	-6.7	-3.6	3.0	1.8	i	19.9
Cc1cc(NC(=O)CCC(=O)N(c2ccccc2)C(C(=O)NC2CCCC2)c2ccccc2C)no1 (stereo not given)	2.2	-5.4	5.0	-0.2	i	21.0
SMILES	CHRM1 antagonist	CHRM1 agonist	ATG4B inh	CHRM1 PAM	Myeloid diff MLP	SKN-1 block
O=[N+]([O-])c1ccc(CSc2nnc(Cc3ccccc3)n2-c2ccc(F)cc2)cc1	-5.9	-8.0	-7.3	-1.4	+	-3.0
CCOC(=O)/C(CCC[N+](C)(CC)CC)=N\O	91.2*	-11.6	4.5	-26.3	i	-8.0
Cc1nc(Nc2nc(CSc3nc4ccccc4[nH]3)cc(=O)[nH]2)nc2ccccc12	13.2	-4.7	0.1	-10.1	?	13.8
Nc1cc2c(cc1Cl)-c1ccc(Cl)cc1C2	-12.5	-2.7	-5.9	8.8	i	29.5
Clc1ccc(C(c2ccccc2)N2CCNCC2)cc1 (stereo not given)	22.6	0.5	-5.5	-10.1	i	2.1
Cc1ccc(F)c(C(=O)N2CCCC(C)(C(=O)NS(=O)(=O)C3CC3)C2)c1F (stereo not given)	-11.3	-1.6	·	5.4	i	6.8
CC[C@@H]1CCC[C@@H](O)[C@@H](C)C(=O)O[C@H](C)[C@@H](C)C/C=C(C)/C(OC)=C\C(=O)N(C)C([C@@H](C)CC)C(=O)N(C)[C@@H](C(C)C)C(=O)N(C)[C@@H](COC)C(=O)N2CCC[C@H]2C(=O)N(C)[C@@H](C(C)C)C(=O)N2CCC[C@H]2C(=O)O1 (stereo not given in full)	12.5	4.2	·	-8.8	?	44.0*
O=C(c1cc(COc2ccc(F)cc2Cl)on1)N1CCCCCCC1	-3.9	-3.6	31.0	5.9	i	18.4
CCN(CC)C(=O)Cn1c(C)c(/C=C/c2cc[n+](C)cc2)c2ccccc21	-18.5	-4.4	2.9	10.9	+	-2.8
CCCN(CC(=O)Nc1ccccc1OC)C(=O)CNC(=O)c1ccc(C)s1	1.2	-0.7	-2.0	6.4	i	-9.8
CCN1C(=O)/C(=C/C=C2/Sc3ccc4ccccc4c3N2CCO)SC1=S	-1.1	-0.7	4.0	0.6	+	31.3
Cc1ccc2oc(C(=O)NCC(c3ccco3)N3CCCC3)c(C)c2c1 (stereo not given)	-5.5	-4.5	6.1	6.9	+	-15.1
CCc1noc(C)c1C(=O)OCC(=O)Nc1nc(-c2ccc(F)c(F)c2)cs1	42.1*	-1.9	-12.3	-22.4	i	-27.3
CCN1CCc2c(sc(NC(=O)Cc3ccccc3)c2C(N)=O)C1	-6.8	-9.1	-16.4	2.6	i	-9.0
COC(=O)c1c(C)[nH]c(C(=O)OC(C)C(=O)N2CCOCC2)c1C (stereo not given)	0.1	-0.6	6.5	3.9	i	10.2
COc1ccc2c(c1)CC/C(=C/c1ccco1)C2=O	-1.5	-5.6	-2.9	3.4	i	59.6*
Cc1cccc(OC2(c3ccccc3)OC(=O)c3ccccc32)c1C (stereo not given)	35.7*	-10.1	8.3	-19.1	i	1.5
NC(Cc1ccc(Cl)cc1)c1csc(NC(=O)NCCc2ccccc2)n1 (stereo not given)	4.1	6.6	·	3.6	i	-8.1
CCCCNC(=O)CO/N=C(\C)c1cc2ccccc2o1	4.2	-6.8	-0.4	-2.2	+	3.6
COC(=O)[C@@]12C[C@@H](CC(=O)N3CCOCC3)C(=O)N(Cc3ccccc3)C1=CCC(C)(C)C2	·	·	·	·	i	-3.8
CS(=O)(=O)c1ccc2nc(NC(=O)Nc3ccc(Cl)c(Cl)c3)sc2c1	-6.0	-1.5	12.4	6.2	i	3.0
O=C(N/N=C\c1c(O)ccc2ccccc12)c1cncc(Br)c1	-8.4	41.8*	-2.2	1.5	?	-18.3

Screens as filed in PubChem BioAssay.
